The supplement of paper PMC10849652
The full data set covers some 7,900 targets. This sample favours those with a hit. About 0.6% of all pairs of compound and target were hits. A number with no mark means an inactive call.

Assays:
Test in all cases: log2 fold change, soluble protein after heating vs DMSO (PISA); higher = thermal stabilisation; K562 cells, 10 uM, 30 min; active = over 0.2 and 3.5 SD of the protein, either way, in both replicates (recomputed)
[1] = compound: CC1=C(C=C(C=C1)NC(=O)C2=CC(=CC=C2)C(C)(C)C#N)NC3=CC4=C(C=C3)N=CN(C4=O)C
How it was run: (§1)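 K562 cells at 2×10^6 cells/mL were given 10 μM compound for 30 min. Aliquots then went through 3 min of heating across 48°C-58°C, were pooled, and were extracted in PBS with 0.5% NP-40 at 4°C, and the supernatant after 21,000xg for 90 min was quantified by TMTpro 16plex LC-MS/MS with channel sums equalised. Thermal stability relative to control samples, from duplicates, is given as log2 fold change.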

[2] = compound: CC1=C(C=C(C=C1)NC(=O)C2=CC(=CC=C2)N(C)C)NC(=O)C3=CC=C(C=C3)O
How it was run: as §1

[3] = compound: CC1=CC=C(C=C1)SC2=C3C=C(SC3=CN=C2)C(=O)N
How it was run: as §1

[4] = compound: CC1=NC(=CC=C1)C2=C(N=C(N2)C(C)(C)C)C3=CC4=NC=CN=C4C=C3
How it was run: as §1

Nexturastat A = compound: CCCCN(Cc1ccc(C(=O)NO)cc1)C(=O)Nc1ccccc1 [Nexturastat A]
How it was run: as §1

vemurafenib = compound: CCCS(=O)(=O)Nc1ccc(F)c(C(=O)c2c[nH]c3ncc(-c4ccc(Cl)cc4)cc23)c1F [vemurafenib]
How it was run: as §1

[5] = compound: CCCS(=O)(=O)Nc1ccc(F)c(C(=O)c2c[nH]c3ncc(Cl)cc23)c1F
How it was run: as §1

[6] = compound: CCCc1cc(C)[nH]c(=O)c1CNC(=O)c1cc(-c2ccnc(N3CCN(C)CC3)c2)cc2c1cnn2C(C)C
How it was run: as §1

givinostat = compound: CCN(CC)Cc1ccc2cc(COC(=O)Nc3ccc(C(=O)NO)cc3)ccc2c1 [givinostat]
How it was run: as §1

barasertib = compound: CCN(CCCOc1ccc2c(Nc3cc(CC(=O)Nc4cccc(F)c4)[nH]n3)ncnc2c1)CCOP(=O)(O)O [barasertib]
How it was run: as §1

[7] = compound: CC[C@@H]1C(=O)N(C)c2cnc(Nc3ccc(C(=O)NC4CCN(C)CC4)cc3OC)nc2N1C1CCCC1
How it was run: as §1

volasertib = compound: CC[C@@H]1C(=O)N(C)c2cnc(Nc3ccc(C(=O)N[C@H]4CC[C@H](N5CCN(CC6CC6)CC5)CC4)cc3OC)nc2N1C(C)C [volasertib]
How it was run: as §1

[8] = compound: CC[C@H](C)N1C=C(C2=C(C=C(C=C21)C3=CN=C(C=C3)N4CCNCC4)C(=O)NCC5=C(C=C(NC5=O)C)C)C
How it was run: as §1

epoxomicin = compound: CC[C@H](C)[C@@H](C(=O)N[C@@H]([C@@H](C)O)C(=O)N[C@@H](CC(C)C)C(=O)[C@]1(CO1)C)NC(=O)[C@H]([C@@H](C)CC)N(C)C(=O)C [epoxomicin]
How it was run: as §1

[9] = compound: CCn1c(C(=O)N(C2CC2)C2CC2)cc2c3c(ncn3C)c(Nc3cc(C)n(C)n3)nc21
How it was run: as §1

[10] = compound: CCn1cc(-c2ccnc3[nH]c(-c4cccc(CN(C)C)c4)cc23)c(-c2ccc(NC(=O)N(C)C)cc2)n1
How it was run: as §1

[11] = compound: CN(C)CC(=O)Nc1ccc2[nH]c(=O)c3ccccc3c2c1
How it was run: as §1

rosiglitazone = compound: CN(CCOC1=CC=C(C=C1)C[C@H]2C(=O)NC(=O)S2)C3=CC=CC=N3 (racemic) [rosiglitazone]
How it was run: as §1

[12] = compound: CN1C2=C(C3=C1C(=O)N(N=C3)CC4=CC(=CC=C4)N)SC(=C2)S(=O)C
How it was run: as §1

[13] = compound: CN1CCC(CNc2ccc3ncc(-c4cccc(OC(F)(F)F)c4)n3n2)CC1
How it was run: as §1

Sequence of UniProt Q6P9B6 (Q6P9B6 whole entry, looked up): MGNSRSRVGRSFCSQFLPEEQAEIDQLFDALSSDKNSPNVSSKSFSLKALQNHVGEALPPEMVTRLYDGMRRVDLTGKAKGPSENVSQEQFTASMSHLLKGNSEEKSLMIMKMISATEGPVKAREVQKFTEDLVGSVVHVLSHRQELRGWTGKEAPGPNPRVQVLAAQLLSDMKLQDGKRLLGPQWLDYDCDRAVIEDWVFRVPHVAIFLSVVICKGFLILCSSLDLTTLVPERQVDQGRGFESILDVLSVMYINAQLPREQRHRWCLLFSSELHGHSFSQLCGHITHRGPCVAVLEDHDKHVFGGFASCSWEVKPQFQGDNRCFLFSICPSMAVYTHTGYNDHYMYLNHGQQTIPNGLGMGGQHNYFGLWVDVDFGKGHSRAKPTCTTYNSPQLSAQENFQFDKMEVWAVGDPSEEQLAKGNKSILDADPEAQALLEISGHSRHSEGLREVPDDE
Sequence of UniProt Q13422 (Q13422 whole entry, looked up): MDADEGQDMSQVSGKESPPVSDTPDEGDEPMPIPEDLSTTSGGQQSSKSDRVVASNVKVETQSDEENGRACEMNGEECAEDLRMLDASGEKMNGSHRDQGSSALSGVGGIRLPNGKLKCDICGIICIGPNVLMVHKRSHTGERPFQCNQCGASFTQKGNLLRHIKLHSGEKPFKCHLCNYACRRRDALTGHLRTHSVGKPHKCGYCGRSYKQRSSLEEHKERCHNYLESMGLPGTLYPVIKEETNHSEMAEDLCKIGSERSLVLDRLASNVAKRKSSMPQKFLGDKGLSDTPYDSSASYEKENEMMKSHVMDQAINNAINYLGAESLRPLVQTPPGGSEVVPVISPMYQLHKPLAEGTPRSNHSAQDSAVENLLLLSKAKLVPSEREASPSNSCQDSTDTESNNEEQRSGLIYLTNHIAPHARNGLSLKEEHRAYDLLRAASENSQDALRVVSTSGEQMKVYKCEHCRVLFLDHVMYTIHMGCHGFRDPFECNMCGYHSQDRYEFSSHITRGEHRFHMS
Sequence of UniProt Q8TBB5 (Q8TBB5 whole entry, looked up): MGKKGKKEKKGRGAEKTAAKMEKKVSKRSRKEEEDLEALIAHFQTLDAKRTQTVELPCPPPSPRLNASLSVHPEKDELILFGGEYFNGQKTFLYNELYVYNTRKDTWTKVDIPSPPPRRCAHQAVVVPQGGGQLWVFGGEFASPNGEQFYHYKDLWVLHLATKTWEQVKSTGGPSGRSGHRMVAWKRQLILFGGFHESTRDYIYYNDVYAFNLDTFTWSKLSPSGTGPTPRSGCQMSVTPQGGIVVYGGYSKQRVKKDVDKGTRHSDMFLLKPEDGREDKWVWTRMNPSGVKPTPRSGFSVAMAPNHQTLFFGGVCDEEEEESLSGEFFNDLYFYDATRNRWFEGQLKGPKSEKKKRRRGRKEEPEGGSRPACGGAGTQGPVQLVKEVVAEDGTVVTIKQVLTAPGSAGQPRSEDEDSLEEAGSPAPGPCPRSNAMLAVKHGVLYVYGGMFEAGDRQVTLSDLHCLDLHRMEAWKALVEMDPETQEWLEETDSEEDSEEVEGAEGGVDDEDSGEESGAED
Sequence of UniProt Q68DH5 (Q68DH5 whole entry, looked up): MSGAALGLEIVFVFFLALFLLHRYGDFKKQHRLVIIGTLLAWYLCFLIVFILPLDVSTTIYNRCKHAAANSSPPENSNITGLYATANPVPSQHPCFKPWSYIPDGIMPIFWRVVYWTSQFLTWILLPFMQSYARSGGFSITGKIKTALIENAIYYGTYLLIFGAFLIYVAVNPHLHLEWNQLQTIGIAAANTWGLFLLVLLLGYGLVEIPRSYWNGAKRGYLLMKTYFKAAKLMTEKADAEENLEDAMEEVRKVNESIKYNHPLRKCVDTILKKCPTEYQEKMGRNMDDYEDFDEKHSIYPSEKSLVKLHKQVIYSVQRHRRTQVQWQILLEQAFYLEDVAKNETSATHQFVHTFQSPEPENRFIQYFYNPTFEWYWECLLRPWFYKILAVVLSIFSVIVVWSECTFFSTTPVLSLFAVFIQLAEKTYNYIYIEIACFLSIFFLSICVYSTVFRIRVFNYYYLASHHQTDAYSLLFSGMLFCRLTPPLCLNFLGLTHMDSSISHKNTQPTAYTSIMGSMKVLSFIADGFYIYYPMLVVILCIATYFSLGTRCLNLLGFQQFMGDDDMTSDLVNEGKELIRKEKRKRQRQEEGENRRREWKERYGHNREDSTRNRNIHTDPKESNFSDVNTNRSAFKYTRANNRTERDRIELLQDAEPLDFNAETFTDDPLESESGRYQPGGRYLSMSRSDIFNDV
Sequence of UniProt Q9GZY8 (Q9GZY8 whole entry, looked up): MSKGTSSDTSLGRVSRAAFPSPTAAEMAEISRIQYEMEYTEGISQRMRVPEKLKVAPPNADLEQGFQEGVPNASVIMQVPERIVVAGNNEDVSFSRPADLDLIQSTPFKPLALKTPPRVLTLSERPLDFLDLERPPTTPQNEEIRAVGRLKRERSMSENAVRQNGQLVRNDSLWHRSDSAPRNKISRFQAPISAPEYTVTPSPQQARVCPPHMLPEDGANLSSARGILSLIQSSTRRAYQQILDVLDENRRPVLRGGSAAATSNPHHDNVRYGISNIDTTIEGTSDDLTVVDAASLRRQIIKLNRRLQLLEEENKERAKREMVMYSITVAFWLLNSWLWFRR
Sequence of UniProt A1L0T0 (A1L0T0 whole entry, looked up): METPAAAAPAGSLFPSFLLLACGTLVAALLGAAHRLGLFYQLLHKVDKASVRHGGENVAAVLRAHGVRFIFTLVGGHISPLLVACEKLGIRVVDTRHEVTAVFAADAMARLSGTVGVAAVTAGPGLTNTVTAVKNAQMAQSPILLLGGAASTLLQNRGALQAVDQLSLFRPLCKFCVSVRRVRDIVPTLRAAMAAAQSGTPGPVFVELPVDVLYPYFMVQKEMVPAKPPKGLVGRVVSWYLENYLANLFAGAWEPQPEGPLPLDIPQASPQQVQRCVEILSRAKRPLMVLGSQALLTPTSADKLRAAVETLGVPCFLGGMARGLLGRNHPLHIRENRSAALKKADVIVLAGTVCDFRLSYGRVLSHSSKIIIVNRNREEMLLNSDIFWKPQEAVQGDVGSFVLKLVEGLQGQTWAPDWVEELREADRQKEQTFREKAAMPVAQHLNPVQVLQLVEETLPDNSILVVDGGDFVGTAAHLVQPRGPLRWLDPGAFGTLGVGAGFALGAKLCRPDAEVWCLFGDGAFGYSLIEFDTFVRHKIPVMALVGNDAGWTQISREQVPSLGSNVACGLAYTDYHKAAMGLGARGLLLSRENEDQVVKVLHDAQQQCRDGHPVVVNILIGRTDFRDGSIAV
Sequence of UniProt Q8IWB1 (Q8IWB1 whole entry, looked up): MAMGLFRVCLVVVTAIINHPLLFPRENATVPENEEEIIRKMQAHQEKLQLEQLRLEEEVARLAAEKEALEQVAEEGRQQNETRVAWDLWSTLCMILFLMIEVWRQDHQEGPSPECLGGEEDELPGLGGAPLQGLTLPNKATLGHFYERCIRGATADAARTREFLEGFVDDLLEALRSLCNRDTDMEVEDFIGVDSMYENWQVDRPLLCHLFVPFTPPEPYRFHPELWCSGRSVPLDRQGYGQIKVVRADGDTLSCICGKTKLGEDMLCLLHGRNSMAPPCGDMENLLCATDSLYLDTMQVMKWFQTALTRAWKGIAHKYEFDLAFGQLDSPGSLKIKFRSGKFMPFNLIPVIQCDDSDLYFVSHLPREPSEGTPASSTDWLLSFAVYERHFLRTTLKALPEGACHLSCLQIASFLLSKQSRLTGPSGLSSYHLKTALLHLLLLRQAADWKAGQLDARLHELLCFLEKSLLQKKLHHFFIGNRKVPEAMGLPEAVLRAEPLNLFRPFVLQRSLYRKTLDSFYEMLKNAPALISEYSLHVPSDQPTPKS
Sequence of UniProt Q9UBF1 (Q9UBF1 whole entry, looked up): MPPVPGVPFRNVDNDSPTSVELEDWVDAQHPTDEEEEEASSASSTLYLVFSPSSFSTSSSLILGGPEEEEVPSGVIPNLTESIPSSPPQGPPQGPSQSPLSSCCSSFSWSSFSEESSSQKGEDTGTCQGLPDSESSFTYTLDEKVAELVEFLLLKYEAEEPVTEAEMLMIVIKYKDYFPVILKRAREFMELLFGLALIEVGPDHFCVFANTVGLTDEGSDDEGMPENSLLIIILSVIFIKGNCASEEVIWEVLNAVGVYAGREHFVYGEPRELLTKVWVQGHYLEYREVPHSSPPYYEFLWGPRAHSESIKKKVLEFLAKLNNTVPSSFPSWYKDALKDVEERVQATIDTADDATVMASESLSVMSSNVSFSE

Target | log2 fold change [1] | log2 fold change [2] | log2 fold change [3] | log2 fold change [4] | log2 fold change (Nexturastat A) | log2 fold change (vemurafenib) | log2 fold change [5] | log2 fold change [6] | log2 fold change (givinostat) | log2 fold change (barasertib) | log2 fold change [7] | log2 fold change (volasertib) | log2 fold change [8] | log2 fold change (epoxomicin) | log2 fold change [9] | log2 fold change [10] | log2 fold change [11] | log2 fold change (rosiglitazone) | log2 fold change [12] | log2 fold change [13]
KLHDC4 (UniProt Q8TBB5) | -0.027 | -0.003 | -0.007 | -0.092 | 0.18 | 0.096 | 0.076 | -0.223 | -0.011 | 0.028 | 0.091 | -0.342 | 0.012 | -0.026 | 0.036 | -0.064 | 0.065 | -0.012 | 0.075 | 0.158
LMBRD2 (UniProt Q68DH5) | -0.038 | 0.016 | 0.043 | 0 | 0.019 | -0.052 | -0.03 | 0.038 | 0.043 | 0.011 | -0.063 | -0.042 | -0.012 | 0.081 | -0.007 | -0.018 | 0.002 | -0.023 | -0.008 | -0.362 (active)
ITPRIP (UniProt Q8IWB1) | -0.044 | 0.007 | -0.01 | 0.081 | 0.005 | 0.02 | 0.061 | -0.099 | 0.007 | 0.023 | -0.037 | -0.148 | -0.012 | -0.019 | -0.016 | 0.031 | 0 | 0.044 | -0.111 | -0.017
MFF (UniProt Q9GZY8) | -0.036 | 0.002 | 0.039 | 0.02 | 0.006 | -0.013 | 0.018 | -0.117 | 0.033 | 0.036 | -0.007 | 0 | -0.046 | 0.037 | 0 | 0.043 | -0.031 | 0.035 | 0.031 | -0.386 (active)
MAGEC2 (UniProt Q9UBF1) | 0.017 | 0.045 | -0.046 | 0.057 | 0 | 0.035 | 0.04 | 0.005 | -0.013 | -0.005 | -0.017 | -0.146 | 0.028 | -0.062 | 0.038 | -0.048 | -0.007 | 0.011 | -0.063 | 0
MEAK7 (UniProt Q6P9B6) | 0.081 | 0.053 | -0.005 | 0.015 | -0.006 | 0.012 | 0.067 | -0.055 | 0.085 | 0.025 | -0.084 | -0.473 (active) | 0.039 | 0.067 | -0.025 | -0.03 | -0.046 | 0.103 | -0.033 | -0.097
ILVBL (UniProt A1L0T0) | -0.021 | -0.052 | 0.005 | -0.051 | 0.007 | 0.037 | 0.049 | 0.004 | -0.002 | 0.021 | 0.049 | 0.069 | -0.034 | 0.069 | 0.006 | 0.042 | 0.036 | -0.044 | -0.068 | 0.019
IKZF1 (UniProt Q13422) | 0.144 | 0.036 | -0.007 | 0.041 | -0.006 | 0.044 | 0.034 | 0.177 | -0.018 | -0.052 | 0.079 | -0.067 | 0.053 | -0.052 | 0.018 | -0.048 | 0.024 | 0.008 | 0.051 | -0.239
